# Screens from PubChem.
# IL-1B inflam inh: qHTS for Inhibitors of Inflammasome Signaling: IL-1-beta AlphaLISA Primary Screen; THP-1 LPS/ATP IL-1B secretion, AlphaLISA, 16 h; hits give low values; activity change, % at 57.5 µM; 4.7% of 360,000 active; in the data active means activity change below about -50%; inconclusive means mostly about -30% to -49%
#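 THP-1 cells pretreated 1 hr with compounds (up to 57.5 uM final), then stimulated with LPS (250 ng/mL final) plus ATP (1.25 mM final); secreted IL-1B measured by AlphaLISA after 16 hr, decreased signal indicating inhibition.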
# HT1080 IDH1KD tx: qHTS for induction of synthetic lethality in tumor cells producing 2HG: qHTS for the HT-1080-IDH1KD cell line; HT-1080 IDH1 knockdown viability, ATP luminescence, 48 h; Potency, µM (series often up to 46.1 µM), for inactives: top-dose activity, negative = toxicity, actives largely listed as cytotoxic; 2% of 360,000 active;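 further: potency means the concentration at half of the fitted maximal effect; 0% = DMSO wells and -100% = cell-free medium wells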
#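 After a 2 h attachment period, IDH1KD HT-1080 cells took pin-transferred compound for 48 h at 37 °C; ATP-based luminescence after 10 min room-temperature reagent incubation reported viability.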
# HT1080NT lethal: qHTS for induction of synthetic lethality in tumor cells producing 2HG: qHTS for the HT-1080-NT fibrosarcoma cell line; HT-1080-NT fibrosarcoma viability, CellTiter-Glo ATP luminescence, 48 h; Potency, µM (series often up to 46.1 µM), for inactives: at the top dose activity, negative = less viability, actives largely listed as cytotoxic; 1.6% of 360,000 active; AID 686970, 2013;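 further: NT is the 2HG producing partner of a matched IDH1 knockdown line; potency means the concentration at half of the fitted maximal effect; 0% = DMSO-treated cells and -100% = media-only wells without cells; nearly all actives have a fitted effect of over 55% in size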
#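 Toxicity toward the 2HG-producing NT line was scored as %Activity, normalised to DMSO and no-cell wells, from CellTiter-Glo luminescence after 48 hours' treatment.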
# DT40 TDP1 CPT: qHTS for Inhibitors of human tyrosyl-DNA phosphodiesterase 1 (TDP1): qHTS in cells in presence of CPT; chicken DT40 Tdp1-/-;hTDP1 cells + 20 nM CPT, ATP luminescence, 48 h; Potency, µM (top dose mostly 46.2 µM), for inactives: top-dose activity change, negative = growth inhibition, hits mostly inhibitors; 12% of 420,000 active; further: potency means the concentration at half of the fitted maximal effect; nearly all actives have a fitted effect of over 55% in size
#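 Cell growth measured by CellTiter-Glo luminescence after a minimum 48 h, 37 C compound exposure with 20 nM CPT in Tdp1-knockout DT40 cells stably expressing hTDP1, seeded 400/well; qHTS titration format.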
# DT40 TDP1 no CPT: qHTS for Inhibitors of human tyrosyl-DNA phosphodiesterase 1 (TDP1): qHTS in cells in absence of CPT; DT40 Tdp1-/- hTDP1 cells, no CPT, ATP luminescence, 48 h; Potency, µM (series often up to 46.2 µM), for inactives: top-dose activity change, negative = growth inhibition, hits mostly inhibitors; 15% of 420,000 active; further: potency means the concentration at half of the fitted maximal effect; nearly all actives have a fitted effect of over 55% in size
#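 Chicken DT40 Tdp1-/- cells stably complemented with human TDP1 were seeded at 400 cells/well with DMSO in place of 20 nM camptothecin. After compound pinning, cells grew at least 48 hr at 37 °C; viability read by CellTiter-Glo luminescence.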
# 12-LOX inh: Primary qHTS assay for inhibitors of human arachidonate 12S-lipoxygenase (ALOX12): Round 2 | 1.1% of 580,000 active | purified 12hLO, xylenol orange hydroperoxide absorbance | Potency, µM (doses to about 108 µM), inactives show at the highest dose activity change, negative = inhibition, actives largely listed as inhibitors | Polyunsaturated fatty acid lipoxygenase ALOX12 (Homo sapiens), P18054; further: potency means the concentration at half of the fitted maximal effect
# Target sequence (P18054 whole entry, looked up): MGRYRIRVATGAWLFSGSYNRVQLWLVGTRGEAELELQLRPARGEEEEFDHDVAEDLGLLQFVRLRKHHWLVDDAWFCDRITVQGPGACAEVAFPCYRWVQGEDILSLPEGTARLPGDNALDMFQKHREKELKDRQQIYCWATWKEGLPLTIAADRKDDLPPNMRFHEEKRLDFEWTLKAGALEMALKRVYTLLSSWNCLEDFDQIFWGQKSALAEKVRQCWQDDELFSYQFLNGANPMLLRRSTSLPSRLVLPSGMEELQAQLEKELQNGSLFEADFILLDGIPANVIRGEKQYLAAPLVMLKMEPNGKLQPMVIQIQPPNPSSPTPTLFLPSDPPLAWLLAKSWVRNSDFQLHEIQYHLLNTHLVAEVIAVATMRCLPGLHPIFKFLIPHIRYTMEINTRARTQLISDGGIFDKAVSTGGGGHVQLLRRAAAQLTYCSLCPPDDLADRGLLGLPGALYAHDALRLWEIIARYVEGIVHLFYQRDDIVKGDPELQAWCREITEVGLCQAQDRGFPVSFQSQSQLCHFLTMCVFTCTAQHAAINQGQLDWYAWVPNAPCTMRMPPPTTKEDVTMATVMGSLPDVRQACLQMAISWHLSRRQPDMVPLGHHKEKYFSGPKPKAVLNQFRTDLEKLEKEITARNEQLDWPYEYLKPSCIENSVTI
#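 Hydroperoxide product was detected by ferrous iron/xylenol orange as the 573 to 405 nm absorbance ratio. Arachidonic acid at 40 uM (final) was turned over for 30 min at room temperature by 150 nM human 12hLO, pH 7.0 Hepes buffer, after 15 min compound preincubation.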
# Starred values were filed as active, the others as inactive; ? = inconclusive; / = not tested or not shown; [ ] = another dose, or the depositor's remark. Shown is part of a subset that was picked to be rich in hits. Unless noted, the call rests on the fitted dose curve; in most records, active means well fitted curve in the direction sought with a large enough effect; inconclusive means small, poorly fitted or top-dose-only effect, or another doubt; inactive means no such curve, though single readings can be large; an effect the other way counts as inactive or inconclusive. Unless noted, on the % scale 0 is the no-effect control and ±100 the full control effect.
SMILES,IL-1B inflam inh,HT1080 IDH1KD tx,HT1080NT lethal,DT40 TDP1 CPT,DT40 TDP1 no CPT,12-LOX inh
CC(Nc1nc(-c2cccc(Br)c2)cs1)c1nc2cc(Cl)c(N3CCCCC3)cc2n1CCOCCO (stereo unspecified),-54.8*,?,?,?,?,-8.6%
Cc1ccccc1Cn1c(=N)n(CC(=O)c2ccc([N+](=O)[O-])cc2)c2ccccc21,/,-19.1%,-27.9%,4.11µM*,5.17µM*,?
CC(=O)Nc1cccc(-c2ccnc3c2CC(C)(C(=O)NCc2ccc(N(C)C)cc2)O3)c1 (stereo unspecified),9.1,5.17µM*,?,3.26µM*,2.91µM*,-5.1%
Cn1c(=O)c2[nH]c(N3CCN(C(=O)C4CC4)CC3)nc2n(C)c1=O,/,/,/,/,/,-27.7%
Cc1cccc(CNC(=O)c2ccc(Cn3c(SCc4ccccc4)nc4cccnc43)cc2)c1,/,/,/,?,16.4µM*,-24.6%
Cn1c(-c2cccc(F)c2)nc2c1c(=O)[nH]c(=O)n2Cc1ccccc1,22.6,?,?,-5.0%,-25.5%,-2.8%
COc1ccc(NC(=O)CN2C(=O)C(C)Oc3ccccc32)c(OC)c1 (stereo unspecified),-9.7,-25.1%,7.9%,-9.2%,?,-24.8%
Cc1ccc(C(=O)N/N=C\c2ccc(-c3ccc(Cl)c(Cl)c3)o2)cn1,?,18.4µM*,16.4µM*,?,?,0.0%
COc1ccccc1N1CCN(C(CNC(=O)C2CCCCC2)c2cccnc2)CC1 (stereo unspecified),5.8,1.0%,-4.4%,8.2µM*,10.3µM*,9.1%
CC(Cl)C(=O)NC(=O)NCc1ccccc1 (stereo unspecified),/,/,/,/,/,0.0%
CC(=O)NC(Cc1ccc(Cl)cc1)C(=O)NCC(N)C(=O)c1ccccc1 (stereo unspecified),/,9.8%,8.8%,15.8µM*,?,/
O=C(NCCC12CC3CC(CC(C3)C1)C2)c1ccc(Cl)cc1,/,/,/,/,/,-32.8%
O=C(C1=C[C@@H](C2CCCCC2)C[C@@H](OCc2ccc(CO)cc2)O1)N1CCN(Cc2ccc3c(c2)OCO3)CC1,-63.3*,?,?,?,16.4µM*,-3.4%
Cc1ccc(-c2csc(NC(=O)c3ccc(Cl)c(N4CCCC4=O)c3)n2)cc1,/,/,/,/,/,-18.1%
COCc1cccc(-c2csc(C(C)(O)c3cccc(OC)c3)n2)c1 (stereo unspecified),4.4,?,?,13µM*,?,?
COc1ccc(S(=O)(=O)N2C[C@@H]3C[C@H](C2)c2ccc(-c4cccc(C(F)(F)F)c4)c(=O)n2C3)cc1,/,/,/,/,/,47.0%
CC(Oc1ccccc1)c1ccnc(N)n1 (stereo unspecified),-6.9,1.5%,5.5%,0.1%,-0.8%,6.8%
Fc1cccc(-n2c(SCc3nc4ccccc4o3)nnc2N2CCOCC2)c1,/,/,/,/,/,-2.4%
CCN(c1ccccc1)S(=O)(=O)c1cc2c3c(c1)CCN3C(=O)CC2,/,/,/,/,/,12.5%
O=C(Oc1ccc(Cl)c2cccnc12)c1cccc([N+](=O)[O-])c1,-18.0,-1.4%,-10.2%,1.3µM*,0.92µM*,-13.7%
CCOC(=O)c1ccc(NC(=O)CCn2c(=O)c3cccn3c3cccnc32)cc1,/,/,/,20.6µM*,?,-9.8%
Cc1ccc(-c2nn3c(C)nnc3s2)cc1NC(=O)c1ccc(Br)o1,13.7,5.4%,5.5%,?,-21.0%,?
c1csc(CN2Cc3[nH]cnc3C[C@H]2c2nc(-c3ccc4c(c3)OCO4)no2)c1,/,/,/,/,/,67.9%[176 µM]
COCCNc1nc2cc(-c3cccc(C(F)(F)F)c3)sc2c(=O)n1C,72.1,3.2%,11.5%,?,-21.6%,7.9%
Cc1cc(C)c2c(N)c(C(=O)NCc3ccco3)sc2n1,-61.1*,20.3%,20.1%,0.0%,?,2.1%
SMILES,IL-1B inflam inh,HT1080 IDH1KD tx,HT1080NT lethal,DT40 TDP1 CPT,DT40 TDP1 no CPT,12-LOX inh
COc1ccc(C2NC(=O)N(Cc3nc(C4CC4)no3)C3=C2C(=O)OC3)cc1 (stereo unspecified),/,/,/,/,/,-13.9%
COc1ccc(N2CCC(CNC(=O)Nc3cccc(OC)c3)C2)cc1 (stereo unspecified),-2.5,-29.9%,-25.4%,?,?,?
CC1CCN(c2ccc(-c3cccc(NC(=O)NC(C)C)c3)nn2)CC1,/,/,/,/,/,15.6%
Clc1cccc(-n2cc(-c3ccccc3)c3c(N4CCCCC4)ncnc32)c1,/,/,/,16.4µM*,23.1µM*,?
CC(C)N=C(N)/N=C(\N)Nc1ccc(Cl)cc1,/,/,/,/,/,-7.0%[22.9 µM]
Nc1c(Cl)cc(C2=NCCn3nc4cc([N+](=O)[O-])ccc4c32)cc1Cl,-15.0,-16.3%,-24.5%,?,18.4µM*,-3.5%
O=C(NCC1CCCO1)C(c1cccs1)N(Cc1cccs1)C(=O)c1ccc(-c2ccccc2)[nH]1 (stereo unspecified),?,?,-23.5%,13µM*,?,-14.7%
Cc1c(-c2ccc(Cl)cc2)oc(=O)c2c(N)n(-c3ccccc3)nc12,0.0,-17.0%,-0.2%,?,7.31µM*,0.0%
Cc1ccccc1-c1cncnc1N(C)Cc1ccco1,/,/,/,5.3%,-11.9%,-15.5%
CC(C)CC(=O)Nc1ccc(NC(=O)c2ccccc2F)cc1,/,/,/,/,/,-11.5%
O=C(C[C@H]1C/C=C\C[C@H](NC(=O)OCC2c3ccccc3-c3ccccc32)C(=O)O[C@@H](c2ccccc2)CNC1=O)NCCO,-8.7,-4.7%,-0.2%,9.2µM*,10.3µM*,-22.0%
O=C(c1ccco1)N1CC[C@@H]2COCCN(Cc3ccccc3)[C@@H]2C1,/,/,/,/,/,63.5%
Cc1ccc(C(=O)N/N=C/c2ccc(-c3cccc(Cl)c3)o2)cn1,-22.9,?,25.9µM*,14.6µM*,14.6µM*,194.8%
Cc1ccc(/C=N\NC(=O)c2cccnc2)s1,/,/,/,/,/,0.0%
CCS(=O)(=O)N1Cc2ccccc2CC1C(=O)Nc1nc2ccccc2s1 (stereo unspecified),11.6,-3.7%,-13.4%,?,16.4µM*,-2.6%
Cc1ccc(C(=O)Nc2sc(C)c(-c3ccccc3)c2C(N)=O)cc1[N+](=O)[O-],-3.9,8.9%,17.6%,13µM*,18.4µM*,?
COc1ccc(N(CC(=O)Nc2ccccc2C(F)(F)F)C2=NC3CS(=O)(=O)CC3S2)cc1 (stereo unspecified),-59.6*,14.8%,-1.8%,-20.1%,?,-1.3%
Cc1ccc(S(=O)(=O)N2CCN(C3CCN(Cc4ccccc4)CC3)CC2)cc1,7.9,0.6%,?,-22.9%,?,?
Cc1ccc(C(=O)COC(=O)/C=C/c2ccccc2)cc1,/,/,/,/,/,34.2%
